Measured values: a collection of fitness landscapes (doi:10.1016/j.celrep.2020.107928)
The full ranking holds about 81,000 sequences; the median of “one-hybrid fitness for binding NBS DNA” is about -0.1, and the highest 2% start at about 0.36. For the sample, the highest values were picked, then their nearest neighbours and some sequences at random.

B1: Caulobacter ParB omega fusion; a variant is named by its letters at X, in order, B8GW30 (parent)
chain: MESVVVGEPGMSEGRRGLGRGLSALLGEVDAAPAQAPGEQLGGSREAPIEILQRNPDQPRRTFREEDLEDLSNSIREKGVLQPILVRPSPDTAGEYQIVAGERAWRAAQRAGLKTVPIMVRELDDLAVLEIGIIENVQRADLNVLEEALSYKVLMEKFERTQENIAQTIGKSXSHVANXMRLLXLPDEVQSYLVSGELTAXHARAIAAAADPVALAKQIIEGGLSVRETEALARKAPNLSAGKSKGGRPPRVKDTDTQALESDLSSVLGLDVSIDHRGSTGTLTITYATLEQLDDLCNRLTRGI

Variants of: B1
Assay: one-hybrid fitness for binding NBS DNA (the Noc-binding site; scaled: cognate 1, non-cognate 0); higher = stronger binding
Details: with NBS DNA site
Method in brief: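 Pre- and post-selection plasmids were Illumina-sequenced, three replicate libraries were pooled, and any variant with under 10 reads was removed. The libraries were Caulobacter ParB with four specificity codons randomised, selected in E. coli USO through a HIS3 reporter whose site is 19 bp from the promoter. Cells grew 48 hours at 37°C on M9 without histidine, with 0.1 mM IPTG and 5 mM 3-AT. Fitness is the log change in variant-to-wild-type read ratio, rescaled against cognate and non-cognate.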

PTNP and HCFY cannot be ordered by “one-hybrid fitness for binding NBS DNA” value: no more than 0.2 for the first, no more than 0.2 for the second.

IFEL and SQFR cannot be ordered by “one-hybrid fitness for binding NBS DNA” value: no more than 0.2 for the first, no more than 0.2 for the second.

SQRR and VILC cannot be ordered by “one-hybrid fitness for binding NBS DNA” value: no more than 0.2 for the first, no more than 0.2 for the second.

QAWG and NLDR cannot be ordered by “one-hybrid fitness for binding NBS DNA” value: no more than 0.2 for the first, no more than 0.2 for the second.

PTAP and DHKN cannot be ordered by “one-hybrid fitness for binding NBS DNA” value: no more than 0.2 for the first, no more than 0.2 for the second.

EVMR and TDVL cannot be ordered by “one-hybrid fitness for binding NBS DNA” value: no more than 0.2 for the first, no more than 0.2 for the second.

SRRL and GLRT cannot be ordered by “one-hybrid fitness for binding NBS DNA” value: no more than 0.2 for the first, no more than 0.2 for the second.

Compared with RKHQ, RKYR is higher in “one-hybrid fitness for binding NBS DNA” value: no more than 0.2 for the first, 0.573 for the second.

Going from RKNR to RKYF, the “one-hybrid fitness for binding NBS DNA” value falls from 0.639 to no more than 0.2.

Compared with RKNP, RKHR is higher in “one-hybrid fitness for binding NBS DNA” value: no more than 0.2 for the first, 0.648 for the second.

First: RKYN
Second: RKNC
The “one-hybrid fitness for binding NBS DNA” value of the first is lower: no more than 0.2 for the first, 0.281 for the second.

First: RKHF
Second: RKDR
The “one-hybrid fitness for binding NBS DNA” value of the first is lower: no more than 0.2 for the first, 0.443 for the second.

GTKM and DLTE cannot be ordered by “one-hybrid fitness for binding NBS DNA” value: no more than 0.2 for the first, no more than 0.2 for the second.

LAPI and SAAD cannot be ordered by “one-hybrid fitness for binding NBS DNA” value: no more than 0.2 for the first, no more than 0.2 for the second.

NGLS and NRSI cannot be ordered by “one-hybrid fitness for binding NBS DNA” value: no more than 0.2 for the first, no more than 0.2 for the second.

RRTL and LHEN cannot be ordered by “one-hybrid fitness for binding NBS DNA” value: no more than 0.2 for the first, no more than 0.2 for the second.

HLQP and MMSM cannot be ordered by “one-hybrid fitness for binding NBS DNA” value: no more than 0.2 for the first, no more than 0.2 for the second.

LRWK and RKQM cannot be ordered by “one-hybrid fitness for binding NBS DNA” value: no more than 0.2 for the first, no more than 0.2 for the second.

Going from RKSH to RKSD, the “one-hybrid fitness for binding NBS DNA” value falls from 0.211 to no more than 0.2.

Going from RKGH to RKSR, the “one-hybrid fitness for binding NBS DNA” value rises from 0.301 to 0.581.

Going from RKQQ to RKWR, the “one-hybrid fitness for binding NBS DNA” value rises from no more than 0.2 to 0.49.

RKWH and RKGP cannot be ordered by “one-hybrid fitness for binding NBS DNA” value: no more than 0.2 for the first, no more than 0.2 for the second.

Going from RKWP to RKGR, the “one-hybrid fitness for binding NBS DNA” value rises from no more than 0.2 to 0.606.

First: RKQR
Second: MTIG
The “one-hybrid fitness for binding NBS DNA” value of the first is higher: 0.573 for the first, no more than 0.2 for the second.

VDYG and AHFR cannot be ordered by “one-hybrid fitness for binding NBS DNA” value: no more than 0.2 for the first, no more than 0.2 for the second.

QHIC and TCFS cannot be ordered by “one-hybrid fitness for binding NBS DNA” value: no more than 0.2 for the first, no more than 0.2 for the second.

VSQV and PITE cannot be ordered by “one-hybrid fitness for binding NBS DNA” value: no more than 0.2 for the first, no more than 0.2 for the second.

GSCV and NCKS cannot be ordered by “one-hybrid fitness for binding NBS DNA” value: no more than 0.2 for the first, no more than 0.2 for the second.

YSQQ and MHKT cannot be ordered by “one-hybrid fitness for binding NBS DNA” value: no more than 0.2 for the first, no more than 0.2 for the second.

PLRH and SRLF cannot be ordered by “one-hybrid fitness for binding NBS DNA” value: no more than 0.2 for the first, no more than 0.2 for the second.

IRKG and HKFT cannot be ordered by “one-hybrid fitness for binding NBS DNA” value: no more than 0.2 for the first, no more than 0.2 for the second.

Going from RKRM to RKRK, the “one-hybrid fitness for binding NBS DNA” value falls from 0.258 to 0.222.

First: RKRR
Second: PTAM
The “one-hybrid fitness for binding NBS DNA” value of the first is higher: 0.736 for the first, no more than 0.2 for the second.
